According to the supplement of paper PMC10127200:
Where a name gives a salt, the structure may show the parent alone.

Tests used:
Experiment in all cases: Euclidean distance of Cell Painting phenotypic profile (signed KS, 77 features) to DMSO centroid (dimensionless distance); 5 or 10 uM (library dependent); higher = stronger phenotypic change vs DMSO (phenoactivity)
Details in all cases: 48 h
[1] = test system: 786-O
Method in brief: (§1)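 Five cancer lines, together with a healthy fibroblast line, received library compounds for 48 h at a library-dependent 10 or 5 uM and 0.1% DMSO final. Harmony then derived 77 features from confocal 20X images (9 fields/well) of the stained cells, scoring each as a signed Kolmogorov-Smirnov statistic against same-plate vehicle wells. After plate-position correction, correlation weighting and replicate averaging at the top dose, phenoactivity was taken as each profile's Euclidean distance to the median vehicle profile.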

[2] = test system: A549
Method in brief: as §1

[3] = test system: DU145
Method in brief: as §1

[4] = test system: FB
Method in brief: as §1

[5] = test system: HEPG2
Method in brief: as §1

[6] = test system: OVCAR4
Method in brief: as §1

| SMILES | Euclidean distance [1] | Euclidean distance [2] | Euclidean distance [3] | Euclidean distance [4] | Euclidean distance [5] | Euclidean distance [6] |
| --- | --- | --- | --- | --- | --- | --- |
| COc1cc2nccc(Oc3ccc(NC(=O)C4(C(=O)Nc5ccc(F)cc5)CC4)cc3)c2cc1OC [Cabozantinib malate (XL184)] | 1.85 | 2.98 | 1.3 | 2.84 | 1.89 | 2.25 |
| O=C(c1cn(Cc2cncn2Cc2ccc(Br)cc2)cc1-c1cccc2ccccc12)N1CCOCC1 | 2.26 | 2.37 | 1.56 | 2.75 | 1.15 | 1.92 |
| C=CC(=O)Nc1cccc(Nc2nc(Nc3ccc(OCCOC)cc3)ncc2F)c1 [Spebrutinib (CC-292. AVL-292)] | 2.73 | 3.75 | 3.51 | 3.98 | 3.25 | 2.96 |
| O=C(Nc1cccc(C(F)(F)F)c1)Nc1cc(S(=O)(=O)NC2CC2)ccc1-c1ccsc1 | 0.684 | 1.29 | 1.11 | 1.51 | 2.45 | 1.01 |
| COC1CCN(C(=O)c2cc(Cc3n[nH]c(=O)c4ccccc34)ccc2F)CC1 | 1.09 | 1.25 | 1.32 | 1.5 | 1.36 | 1.3 |
| C[C@H](NC(=O)C(=O)Nc1ccccc1C(C)(C)C)C(=O)N[C@@H](CC(=O)O)C(=O)COc1c(F)c(F)cc(F)c1F [Emricasan] | 1.44 | 0.567 | 0.769 | 0.936 | 0.32 | 0.99 |
| C[C@]12CC[C@@H]3c4ccc(OC(=O)c5ccccc5)cc4CC[C@H]3[C@@H]1CC[C@@H]2O [Estradiol Benzoate] | 0.619 | 0.854 | 0.933 | 1.35 | 0.557 | 1.01 |
| COCCOC(=O)C1=C(C)NC(C)=C(C(=O)OC(C)C)C1c1cccc([N+](=O)[O-])c1 (centres undefined) [Nimodipine] | 1.59 | 1.37 | 1.08 | 1.08 | 1.96 | 1.09 |
| Cc1[nH]c2ccccc2c1CCNC(=O)c1cccs1 | 0.729 | 2.31 | 0.821 | 0.779 | 0.553 | 1.45 |
| C#C[C@]1(O)CC[C@H]2[C@@H]3CCc4cc(OC)ccc4[C@H]3CC[C@@]21C [Mestranol] | 1.12 | 0.814 | 0.785 | 1.26 | 0.905 | 1.38 |
| COC(=O)c1cc(OC)c2c(c1-c1c(CO)cc(OC)c3c1OCO3)OCO2 [Bicyclol] | 1.47 | 0.509 | 2.55 | 0.898 | 1.1 | 1.06 |
| NC1(c2ccc(-c3nc4ccn5c(=O)[nH]nc5c4cc3-c3ccccc3)cc2)CCC1 | 3.5 | 2.58 | 2.67 | 3.61 | 2.59 | 2.07 |
| COc1ccc(COc2ccc(Cc3cnc(N)nc3N)cc2OC)cc1 | 0.708 | 1.1 | 0.739 | 1.13 | 2.08 | 0.792 |
| Cc1ncc([N+](=O)[O-])n1CC(O)CCl (centres undefined) [Ornidazole] | 1.17 | 0.686 | 0.775 | 1.03 | 0.557 | 0.676 |
| O=C(c1ccc(C(=O)N2CCC(N3CCCC3)CC2)c(Nc2ccccc2)c1)N1CCC(N2CCCC2)CC1 | 0.8 | 1.05 | 0.703 | 0.904 | 0.536 | 0.678 |
| CC(C)NCC(O)COc1ccc(CCOCC2CC2)cc1 (centres undefined) [Betaxolol] | 0.891 | 0.384 | 0.799 | 0.967 | 1.64 | 1.14 |
| Cc1cc(Nc2cc(N3CCN(C)CC3)nc(/C=C/c3ccccc3)n2)n[nH]1 [ENMD-2076 L-(+)-Tartaric acid] | 2.7 | 3.58 | 2.34 | 3.64 | 2.99 | 2.91 |
| COc1cc2c(cc1OC)CN(CCc1ccc(NC(=O)c3cc(OC)c(OC)cc3NC(=O)c3cnc4ccccc4c3)cc1)CC2 [Tariquidar] | 0.987 | 1.26 | 1 | 1.17 | 0.844 | 1.04 |
| CN1CCN(CC(=O)N2c3ccccc3C(=O)Nc3cccnc32)CC1 [Pirenzepine dihydrochloride] | 0.695 | 1.06 | 0.77 | 0.7 | 1.03 | 0.804 |
| CO[C@@]1(NC(=O)C(C(=O)O)c2ccc(O)cc2)C(=O)N2C(C(=O)O)=C(CSc3nnnn3C)CO[C@@H]21 (some centres undefined) [Latamoxef sodium] | 1.53 | 0.777 | 1.09 | 0.907 | 0.797 | 1.39 |
| Clc1ccc(Nc2nnc(Cc3ccncc3)c3ccccc23)cc1 [Vatalanib (PTK787) 2HCl] | 1.01 | 1.05 | 1.47 | 1.53 | 1.42 | 1.29 |
| CCOc1ccc2nc3cc(N)ccc3c(N)c2c1 [Ethacridine lactate monohydrate] | 2.72 | 2.06 | 3.08 | 3.62 | 3.62 | 1.62 |
| CN(C)CCN1C(=O)c2cccc3cc(N)cc(c23)C1=O [Amonafide] | 3.45 | 4 | 2.47 | 3.29 | 4.06 | 3.48 |
| CNC(=O)[C@H](Cc1ccccc1)NC(=O)[C@H](CC(C)C)[C@H](CSc1cccs1)C(=O)NO [Batimastat (BB-94)] | 1.52 | 1.51 | 1.25 | 1.68 | 2.06 | 1.53 |
